Consider 40 compounds from PubChem BioAssay (NCATS).

Records with an inconclusive call do not appear. Active and inactive are the calls of the source. Calls come from the whole dose curve; as a rule, active = well fitted inhibition curve with a large enough effect; inconclusive = small, poorly fitted or top-dose-only effect; inactive = flat fitted curve, though single readings scatter.
Potency is the fitted concentration of half-maximal effect.

This assay relates to CP203. Description: qHTS profiling for inhibitors of Plasmodium falciparum proliferation (AID 504749).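 For activity, negative = inhibition: 0% = DMSO vehicle and full inhibition = artemisinin control.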 Note: nearly all actives have a fitted effect of over 60% in size. The note with it: P. falciparum in erythrocytes, SYBR Green DNA, 72 h; series mostly up to 28.7 µM; activity, negative = inhibition: at the top concentration. The text has this: NIH National Institute of Allergy and Infectious Diseases [NIAID] NIH Chemical Genomics Center [NCGC] MLPCN Grant: None Assay Provider: Xinzhuan Su, NIAID NCGC Assay Overview: Plasmodium falciparum is a virulent malarial parasite that kills 1-2 million people worldwide each year. Transmitted by mosquitoes, the sporozoite form of the parasite enters the blood stream to infect hepatocytes, where they become merozoites that infect red blood cells (erythrocytes). Within erythrocytes, merozoites begin a […] cycle of growth and division, after which the parasite is released to infect new red blood cells. Gametocytes, which form within erythrocytes as well, circulate in the bloodstream and are ingested by the mosquito, thereby completing the life cycle. To profile malarial isolates for differential chemical responses and to identify inhibitors of malarial growth, an assay that measures P. falciparum growth and replication within erythrocytes was employed. This assay uses a DNA binding fluorescent dye (SYBR Green) to detect parasite DNA following cell lysis. Because mature erythrocytes lack DNA, only Plasmodium-derived DNA is detected.
NCGC Assay Protocol Summary: The SYBR Green viability assay was adapted from a method described previously (Plouffe et al., 2008). For screening 3 ul culture medium was dispensed into 1536 well black clear bottom plates (Aurora Biotechnologies) using a Multidrop Combi (Thermo Fisher Scientific Inc.), 23 nL compounds in DMSO were added by a pin tool (Kalypsys), and 5 ul of erythrocytes infected with P. falciparum (0.3% parasitemia, 2.5% hematocrit final concentration) were added. The plates were incubated at 37 C in a humidified incubator in 5% CO2 for 72 h, and 2 ul lysis buffer (20 mM Tris HCl, 10 mM EDTA, 0.16% saponin, 1.6% triton X, 10X SYBR Green I supplied as 10,000X […] by Invitrogen) was added to each well. The plates were mixed for 25 sec with gentle shaking and incubated overnight at room temperature in the dark. The following morning, fluorescence intensity at 485(14) nm excitation and 535(25) nm emission wavelengths was measured on an EnVision (Perkin Elmer) plate reader. Plate reads were normalized relative to the control inhibitor (0.29 uM artemisinin) and vehicle (DMSO) wells present on each plate and then corrected by an algorithm using vehicle-only control plates at the beginning and end of the compound plate stack.
As for `IC(I)I`, the “activity, negative = inhibition” value is -8.4% (inactive).

With `CCCCCCC(O)C/C=C/CCCCCCCC(=O)O` (stereo not given), the “activity, negative = inhibition” value was -1.38% (inactive).

Consider `O=C(O)CCC(=O)C(=O)O`, for which the “activity, negative = inhibition” value is 2.66% (inactive).

Turning to `CC1(C)C(C=C(Cl)Cl)C1C(=O)OCc1cccc(Oc2ccccc2)c1` (stereo not given), the “activity, negative = inhibition” value was -3.44% (inactive).

Consider `Nc1ncnc2c1ncn2[C@@H]1O[C@H](COP(=O)(O)OP(=O)(O)OP(=O)(O)O)[C@@H](O)[C@H]1O`, for which the “activity, negative = inhibition” value was -4.63% (inactive).

In the case of `COCC(=O)Nc1cc(Sc2ccccc2)ccc1N=C(NC(=O)OC)NC(=O)OC`, the “activity, negative = inhibition” value was -17.2% (inactive).

For the compound `CC(C(=O)O)c1ccc(N2Cc3ccccc3C2=O)cc1` (stereo not given), the “activity, negative = inhibition” value is -3.32% (inactive).

Regarding `CCCCCCCCCCCCCCCC(=O)OCC(COC(=O)CCCCCCCCCCCCCCC)OC(=O)CCCCCCCCCCCCCCC`, the “activity, negative = inhibition” value is -5.96% (inactive).

For `Nc1c(N=Nc2ccc(-c3ccc(N=Nc4cc(S(=O)(=O)O)c5ccccc5c4N)cc3)cc2)cc(S(=O)(=O)O)c2ccccc12`, the “activity, negative = inhibition” value was 1.83% (inactive).

Take `CCCCC(CC)COC(=O)CC(C(=O)OCC(CC)CCCC)S(=O)(=O)O` (stereo not given): the “activity, negative = inhibition” value was 2% (inactive).

`O=C(O)c1cc(=O)c2c3nc4ccccc4oc-3cc(=O)c2[nH]1`: the “activity, negative = inhibition” value was -6.36% (inactive).

Take `CCOC(=O)C1=C(C)NC(C)=C(C(=O)OCC)C1c1ccccc1C=CC(=O)OC(C)(C)C`: the Potency was 19 µM (active).

In the case of `CCCC(=O)O[C@]1(C(=O)CCl)[C@H](C)C[C@@H]2[C@H]3CCC4=CC(=O)C=C[C@]4(C)[C@@]3(F)C(=O)C[C@@]21C`, the Potency was 4.78 µM (active).

`CCN(CC)CCOc1ccc(-c2nc3cc(Cl)ccc3s2)cc1`: the “activity, negative = inhibition” value was -9.69% (inactive).

`CC(C)N=c1cc2n(-c3ccc(Cl)cc3)c3ccccc3nc-2cc1Nc1ccc(Cl)cc1`: the “activity, negative = inhibition” value was -11.5% [at 12.8 µM] (inactive).

`O=S(=O)(O)O`: the “activity, negative = inhibition” value is 8.86% (inactive).

In the case of `CC1(C)S[C@@H]2[C@H](NC(=O)[C@@H](NC(=O)N3CCNC3=O)c3ccccc3)C(=O)N2[C@H]1C(=O)O`, the “activity, negative = inhibition” value is 0.545% [at 12.8 µM] (inactive).

Take `CC(C)(C)C(=O)OCOC(=O)[C@@H]1N2C(=O)[C@@H](N=CN3CCCCCC3)[C@H]2SC1(C)C`: the “activity, negative = inhibition” value was 0.997% [at 12.8 µM] (inactive).

`C=CCSSSCC=C`: the “activity, negative = inhibition” value is -2.22% (inactive).

As for `CCCCC/C=C\C/C=C\CCCCCCCC(=O)O`, the “activity, negative = inhibition” value is 4.31% (inactive).

Take `COc1ccc2c3c1O[C@H]1C[C@@H](O)C=C[C@@]31CCN(C)C2`: the “activity, negative = inhibition” value is 3.01% (inactive).

With `O=C(Nc1cccc(C(F)(F)F)c1)c1cc(Br)cc(Br)c1O`, the Potency was 15.1 µM (active).

Turning to `C#CCOc1ccc2c(C)cc(=O)oc2c1`, the “activity, negative = inhibition” value is 4.64% (inactive).

For the compound `CO[C@H](C(=O)[C@@H](O)[C@@H](C)O)C1Cc2cc3cc(O[C@H]4C[C@@H](O[C@H]5C[C@@H](O)[C@H](O)[C@@H](C)O5)[C@@H](O)[C@@H](C)O4)c(C)c(O)c3c(O)c2C(=O)[C@H]1O[C@H]1C[C@@H](O[C@H]2C[C@@H](O[C@H]3C[C@](C)(O)[C@H](O)[C@@H](C)O3)[C@H](O)[C@@H](C)O2)[C@H](O)[C@@H](C)O1` (stereo not given in full), the Potency was 2.69 µM (active).

Regarding `C#C[C@]1(O)CC[C@H]2[C@@H]3CCC4=CCCC[C@@H]4[C@H]3C(=C)C[C@@]21CC`, the “activity, negative = inhibition” value was -2.44% (inactive).

`Cc1c(C)c2c(c(C)c1O)CC[C@@](C)(CCC[C@H](C)CCC[C@H](C)CCCC(C)C)O2`: the “activity, negative = inhibition” value is 0.323% (inactive).

Consider `CCCCCCCCCCCCCC[n+]1ccc(C)cc1`, for which the Potency is 3.79 µM (active).

With `CC(C)=O`, the “activity, negative = inhibition” value is 2.43% (inactive).

For `C[C@H]1C[C@H]2[C@@H]3CCC4=CC(=O)C=C[C@]4(C)[C@@]3(F)[C@@H](O)C[C@]2(C)[C@@]1(O)C(=O)CO`, the “activity, negative = inhibition” value is 3.85% (inactive).

For `O=CCCCC=O`, the “activity, negative = inhibition” value is -3.21% (inactive).

Take `CCNC(=O)[C@@H]1CCCN1C(=O)[C@H](CCCN=C(N)N)NC(=O)[C@H](CC(C)C)NC(=O)[C@@H](Cc1c[nH]c2ccccc12)NC(=O)[C@H](Cc1ccc(O)cc1)NC(=O)[C@H](CO)NC(=O)[C@H](Cc1c[nH]c2ccccc12)NC(=O)[C@H](Cc1cnc[nH]1)NC(=O)[C@@H]1CCC(=O)N1`: the Potency was 6.75 µM (active).

For `CCCC(=O)Nc1ncnc2c1ncn2C1OC2COP(=O)(O)OC2C1OC(=O)CCC` (stereo not given), the “activity, negative = inhibition” value was -5.45% (inactive).

As to `CC[N+](C)(C)Cc1ccccc1Br`, the “activity, negative = inhibition” value was 5.24% [at 12.8 µM] (inactive).

Turning to `CCOc1ccc2c(c1)C(C)=CC(C)(C)N2`, the “activity, negative = inhibition” value is 0.221% (inactive).

Consider `CCN(CC)Cc1cc(Nc2ccnc3cc(Cl)ccc23)ccc1O`, for which the Potency was 0.144 µM (active).

On to `O=C1C(=O)c2ncccc2-c2cccnc21`, for which the Potency is 1.69 µM (active).

For the compound `CCC(=O)NCCC1CCc2ccc3c(c21)CCO3` (stereo not given), the “activity, negative = inhibition” value is -1.55% (inactive).

For the compound `NC(=O)c1ncn(C2OC(CO)C(O)C2O)n1` (stereo not given), the “activity, negative = inhibition” value was -2.7% (inactive).

Take `O=C(COc1ccc(Cl)cc1)OCCNC12CC3CC(CC(C3)C1)C2`: the “activity, negative = inhibition” value was -3.54% (inactive).

Take `CC(O)CO` (stereo not given): the “activity, negative = inhibition” value is 0.984% (inactive).
